Screening results: PubChem BioAssay, National Center for Advancing Translational Sciences (NCATS)
ELG1 genotox = qHTS screen for small molecules that induce genotoxicity in human embryonic kidney (HEK293T) cells expressing luciferase-tagged ELG1 | 330,000 tested, 1.3% active | AID 504466, 2011 | HEK293T ELG1-luciferase reporter, luminescence, 16 h | Potency, µM (doses to about 46 µM), for the others: at the top dose activity change, positive = activation, actives largely listed as activators; note: % of control where 0% means no effect; nearly all actives have a fitted effect of over 60% in size
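Reporter readout depends on ELG1 protein level, which increases with genetic stress. After 16 hr compound exposure at 37 °C, luciferase activity was quantified using ONE-Glo.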
ELG1 repair inh = qHTS screen for small molecules that inhibit ELG1-dependent DNA repair in human embryonic kidney (HEK293T) cells expressing luciferase-tagged ELG1 | 330,000 tested, 2.3% active | HEK293T ELG1-luciferase reporter, luminescence, 16 h; DNA damage induced by 5-fluorouridine | Potency, µM (titrated, usually from 46.1 µM), without a hit: at the highest dose activity change, negative = inhibition, actives largely listed as inhibitors; note: % is set by controls: 0 for no effect and ±100 for the full control effect; nearly all actives have a fitted effect of over 55% in size
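In this reporter screen, reduction of luminescence relative to DMSO vehicle indicated activity. Compounds and 5-fluorouridine were added together to 2,000 cells per well, incubated for 16 hr at 37 °C, then developed with ONE-Glo.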
FLuc counter = qHTS profiling assay for firefly luciferase inhibitor/activator using purifed enzyme and Km concentrations of substrates (counterscreen for miR-21 project); purified FLuc, Km substrates, luminescence inhibition; Potency, µM (top dose mostly 57.5 µM), inactives show at the highest dose activity change, negative = inhibition, most hits filed as inhibitors; 360,000 tested, 6.9% active; Luciferin 4-monooxygenase (Photinus pyralis), P08659;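 note: plate controls were vehicle for no effect and reference inhibitor for full effect; nearly all actives have a fitted effect of over 55% in size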
Target sequence (P08659 whole entry, looked up): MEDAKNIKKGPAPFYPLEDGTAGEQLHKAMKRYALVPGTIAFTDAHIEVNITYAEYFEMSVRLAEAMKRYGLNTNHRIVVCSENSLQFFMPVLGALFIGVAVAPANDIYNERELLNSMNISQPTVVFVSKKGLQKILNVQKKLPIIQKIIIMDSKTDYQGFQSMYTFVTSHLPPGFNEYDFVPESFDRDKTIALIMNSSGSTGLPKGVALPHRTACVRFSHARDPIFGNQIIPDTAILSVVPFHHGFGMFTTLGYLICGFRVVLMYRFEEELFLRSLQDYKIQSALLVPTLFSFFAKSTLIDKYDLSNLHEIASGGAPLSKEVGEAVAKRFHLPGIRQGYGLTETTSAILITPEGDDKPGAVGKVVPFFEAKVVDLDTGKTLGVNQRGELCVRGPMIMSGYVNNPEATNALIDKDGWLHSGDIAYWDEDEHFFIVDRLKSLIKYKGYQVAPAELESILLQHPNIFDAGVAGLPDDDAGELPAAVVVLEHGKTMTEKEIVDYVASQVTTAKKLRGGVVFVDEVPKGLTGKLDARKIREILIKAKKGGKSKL
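Purified P. pyralis luciferase (10nM final) with 10uM D-luciferin and 10uM ATP (Km levels) in 50mM Tris acetate pH 7.5, 10mM Mg acetate, 0.01% Tween-20, 0.05% BSA; qHTS 6-point titration, ~60 µM downward; luminescence read.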
Rab9 promoter act = qHTS Assay for Rab9 Promoter Activators; Huh7 Rab9 promoter-luciferase reporter, luminescence, 24 h; Potency, µM (doses to about 9.22 µM), without a hit: top-dose activation, negative = inhibition, actives largely listed as activators; 320,000 tested, 2.8% active; AID 485297, 2010; note: % of control where 0% means no effect; nearly all actives have a fitted effect of over 60% in size
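Luciferase signal after 10 min detection reagent at ambient indicates Rab9 promoter upregulation; stably transfected Huh7 cells were treated 24 h with compound in DMSO at 37 °C, 5% CO2.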
NPC1 prom act = qHTS Assay for NPC1 Promoter Activators; Huh7 NPC1 promoter luciferase reporter, 24 h; Potency, µM (doses to about 9.22 µM), without a hit: top-dose activation, most hits filed as activators; 320,000 tested, 2.4% active; AID 485313, 2010; note: % of control where 0% means no effect; nearly all actives have a fitted effect of over 60% in size
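Cells: Huh7 expressing luciferase under the NPC1 promoter, 1500/well. Seeded 2 h, compound added, incubated 24 h at 37 °C. Luciferase reagent, 10 min ambient, then luminescence.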
SMN2 splice up = qHTS Assay for Enhancers of SMN2 Splice Variant Expression. HEK293 SMN2-luciferase splicing reporter, luminescence, 30-36 h. Potency, µM (doses to about 46.1 µM), for inactives: top-dose activity change, positive = activation, hits mostly activators. 210,000 tested, 2.8% active. AID 1458, 2008; note: % of control where 0% means no effect; nearly all actives have a fitted effect of over 55% in size
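HEK293 cells carry an SMN2 minigene-luciferase reporter in which exon 7 inclusion puts luciferase in frame. Cells were seeded at 2000 cells/well, attached for 10-12 hours, then exposed to compounds for 30-36 hours at 37C before ONE-Glo luminescence.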
Starred values were filed as active, the others as inactive; ? = inconclusive; . = not tested or not shown. An excerpt weighted towards active compounds, which were near 9.3% of everything screened. Calls come from the whole dose curve; as a rule, active = well fitted curve in the direction sought with a large enough effect; inconclusive = small, poorly fitted or top-dose-only effect, or another doubt; inactive = no such curve, though single readings can be large; an effect the other way counts as inactive or inconclusive. Potency is the fitted concentration of half-maximal effect.

SMILES | ELG1 genotox | ELG1 repair inh | FLuc counter | Rab9 promoter act | NPC1 prom act | SMN2 splice up
CC(=O)Cc1nsc(Nc2ccccc2)n1 | ? | ? | -10% | 27% | 3% | 15%
Cc1ccc(SC[C@H](CC(C)C)N2CCN(CCc3ccccc3)CCC2=O)cc1 | 5% | 27% | 17µM* | 12% | 18% | .
CCOC(=O)N1CCN(c2ccc(S(=O)(=O)N(Cc3ccccc3)Cc3ccccc3)cn2)CC1 | 12µM* | ? | 1% | -31% | -20% | -69%
Cn1cc(Cl)c(C(=O)OCC(=O)Nc2nc(-c3ccc(Br)cc3)cs2)n1 | -1% | ? | ? | 17% | 14% | 16µM*
CSc1nnc2c(n1)OC(C)=Nc1ccccc1-2 | 0% | 3% | 3% | -3% | 1% | 6%
Cc1cc(C)cc(OCc2ccc(C(=O)Nc3ccccc3F)o2)c1 | . | . | -5% | . | . | 7%
O=C(Cc1ccccc1[N+](=O)[O-])NCc1ccc(Cl)cc1Cl | ? | ? | 6µM* | 3.5µM* | 4µM* | .
COc1ccc(Oc2nnnn2-c2ccccc2)cc1 | 16% | ? | ? | -4% | 1% | 1%
COc1ccc2c(c1)O[C@H](c1ccc3c(c1)OCO3)[C@@H](O)C2=O | -1% | ? | ? | 19% | 21% | 13µM*
COc1cc2c(cc1OC)C1=C(C#N)CN(C3CCCCC3)CN1CC2 | -4% | ? | 2% | -3% | 1% | -8%
CCCCCCOC(=O)Sc1nc2ccccc2o1 | 1% | 0% | 24µM* | 0% | -1% | 4%
O=C(COc1ccc(Cl)cc1Cl)NC(=S)Nc1ccccc1C(=O)O | 4% | 29% | 6.7µM* | 12% | 5% | .
O=C(Nc1ccc(OCC(=O)N2CCOCC2)cc1)c1ccccc1Cl | ? | ? | 1.7µM* | 24% | 22% | .
CCOC(=O)CNS(=O)(=O)c1ccc(S(=O)(=O)NC2CC2)cc1 | 0% | -1% | 1% | -4% | -2% | .
S=C(Nc1ccc(Cl)cc1)N1CCCCC1 | 1% | 30% | 12µM* | 1% | 7% | 12%
Cc1cccc(NC(=O)c2sc3ncn(CC(=O)N4CCN(c5ccccn5)CC4)c(=O)c3c2C)c1 | -12% | ? | ? | -1% | 0% | .
O/N=C/c1ccn(-c2ccc(Br)cc2)c1 | -1% | ? | 24µM* | 14% | 25% | 10%
COc1ccc(N2CCN(C(=O)CN3C(=O)CSc4c3c(C)nn4-c3ccccc3)CC2)cc1 | . | . | 0% | . | . | .
Cc1cnc(C(=O)Nc2ccc(C)c(S(=O)(=O)N(C)C)c2)cn1 | -1% | ? | -16% | 1% | 11% | 20%
O=C1c2cccc(OCC(=O)N3CCCc4ccccc43)c2CCN1Cc1ccc(Br)cc1 | -14% | 18µM* | -2% | -6% | -4% | -61%
Brc1ccc(-c2ccc(C3Nc4cccc5cccc(c45)N3)o2)cc1 | -2% | 14% | -5% | 4% | -3% | .
O=C(N/N=C/c1c(Cl)[nH]c2ccccc12)c1ccc2c(c1)OCCO2 | ? | ? | 1.5µM* | ? | ? | .
Cc1nc(N2CCCCC2)sc1C(=O)c1ccc(Cl)c([N+](=O)[O-])c1 | -5% | 18µM* | -16% | -8% | -9% | -1%
O=C(NC12CC3CC(CC(C3)C1)C2)c1ccc(-c2ccccc2Cl)o1 | ? | ? | 1.9µM* | 2µM* | 1.1µM* | 8%
